Data: ChEMBL document CHEMBL1961873, “Compounds: GSK PKIS; Assays: Nanosyn kinase panel” (2012)

How the values were obtained:
[1] = target: T1, Serine/threonine-protein kinase TBK1 (Homo sapiens) (UniProt Q9UHD2); conditions: at 1 µM;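 further: values are mean inhibition of TBK1, screened as part of the GSK published kinase inhibitor set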
T1 sequence (whole entry): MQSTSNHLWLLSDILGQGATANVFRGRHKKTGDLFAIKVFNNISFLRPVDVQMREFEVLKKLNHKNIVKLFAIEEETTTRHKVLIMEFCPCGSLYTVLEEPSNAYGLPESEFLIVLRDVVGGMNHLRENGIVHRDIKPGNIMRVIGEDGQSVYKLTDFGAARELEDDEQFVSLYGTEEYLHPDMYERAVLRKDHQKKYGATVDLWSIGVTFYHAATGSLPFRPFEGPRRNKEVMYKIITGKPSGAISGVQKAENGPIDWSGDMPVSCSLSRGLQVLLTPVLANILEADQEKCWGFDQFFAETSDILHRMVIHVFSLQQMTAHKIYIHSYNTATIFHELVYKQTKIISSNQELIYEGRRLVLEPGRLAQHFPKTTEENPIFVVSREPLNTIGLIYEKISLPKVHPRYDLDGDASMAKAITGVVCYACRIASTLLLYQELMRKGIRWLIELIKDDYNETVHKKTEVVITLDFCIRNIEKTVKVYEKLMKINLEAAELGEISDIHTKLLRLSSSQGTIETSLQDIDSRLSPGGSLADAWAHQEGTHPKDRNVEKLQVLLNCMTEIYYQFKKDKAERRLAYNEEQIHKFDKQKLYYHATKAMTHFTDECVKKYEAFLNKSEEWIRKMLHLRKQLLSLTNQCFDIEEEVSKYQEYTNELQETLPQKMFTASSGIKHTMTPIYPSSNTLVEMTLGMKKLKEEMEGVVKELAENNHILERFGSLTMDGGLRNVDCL

[2] = target: T2, Testis-specific serine/threonine-protein kinase 1 (Homo sapiens) (UniProt Q9BXA7); conditions: at 0.1 µM
T2 sequence (whole entry): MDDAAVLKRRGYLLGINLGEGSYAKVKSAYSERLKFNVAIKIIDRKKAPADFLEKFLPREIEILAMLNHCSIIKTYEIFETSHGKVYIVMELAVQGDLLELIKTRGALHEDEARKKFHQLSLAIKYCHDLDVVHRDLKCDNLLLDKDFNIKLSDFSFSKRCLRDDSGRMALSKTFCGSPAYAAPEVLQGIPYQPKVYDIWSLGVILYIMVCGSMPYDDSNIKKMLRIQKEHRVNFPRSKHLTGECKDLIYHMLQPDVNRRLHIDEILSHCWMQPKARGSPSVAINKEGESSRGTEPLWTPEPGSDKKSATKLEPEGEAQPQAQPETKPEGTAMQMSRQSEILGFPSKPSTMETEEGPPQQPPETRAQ

[3] = target: T2, Testis-specific serine/threonine-protein kinase 1 (Homo sapiens); conditions: at 1 µM
[4] = target: T3, Testis-specific serine/threonine-protein kinase 2 (Homo sapiens) (UniProt Q96PF2); conditions: at 0.1 µM
T3 sequence (whole entry): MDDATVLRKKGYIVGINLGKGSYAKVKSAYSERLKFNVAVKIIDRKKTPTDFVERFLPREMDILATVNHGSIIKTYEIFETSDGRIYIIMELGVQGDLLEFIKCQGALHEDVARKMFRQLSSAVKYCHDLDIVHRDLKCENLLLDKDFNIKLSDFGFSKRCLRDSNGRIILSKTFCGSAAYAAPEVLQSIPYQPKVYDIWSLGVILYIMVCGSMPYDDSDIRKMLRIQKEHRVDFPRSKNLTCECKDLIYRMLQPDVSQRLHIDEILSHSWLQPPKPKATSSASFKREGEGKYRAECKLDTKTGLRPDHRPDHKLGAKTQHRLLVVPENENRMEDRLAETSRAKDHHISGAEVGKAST

[5] = target: T3, Testis-specific serine/threonine-protein kinase 2 (Homo sapiens); conditions: at 1 µM
[6] = target: Casein kinase I isoform alpha (Homo sapiens) (UniProt P48729); conditions: at 0.1 µM
[7] = target: Casein kinase I isoform alpha (Homo sapiens) (UniProt P48729); conditions: at 1 µM
[8] = target: Casein kinase I isoform gamma-1 (Homo sapiens) (UniProt Q9HCP0); conditions: at 0.1 µM
[9] = target: Casein kinase I isoform gamma-1 (Homo sapiens) (UniProt Q9HCP0); conditions: at 1 µM
[10] = target: Casein kinase I isoform gamma-2 (Homo sapiens) (UniProt P78368); conditions: at 0.1 µM;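 further: values are mean inhibition figures reported as part of the GSK PKIS dataset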
Casein kinase I isoform gamma-2 (Homo sapiens), sequence (P78368 whole entry, looked up, canonical isoform): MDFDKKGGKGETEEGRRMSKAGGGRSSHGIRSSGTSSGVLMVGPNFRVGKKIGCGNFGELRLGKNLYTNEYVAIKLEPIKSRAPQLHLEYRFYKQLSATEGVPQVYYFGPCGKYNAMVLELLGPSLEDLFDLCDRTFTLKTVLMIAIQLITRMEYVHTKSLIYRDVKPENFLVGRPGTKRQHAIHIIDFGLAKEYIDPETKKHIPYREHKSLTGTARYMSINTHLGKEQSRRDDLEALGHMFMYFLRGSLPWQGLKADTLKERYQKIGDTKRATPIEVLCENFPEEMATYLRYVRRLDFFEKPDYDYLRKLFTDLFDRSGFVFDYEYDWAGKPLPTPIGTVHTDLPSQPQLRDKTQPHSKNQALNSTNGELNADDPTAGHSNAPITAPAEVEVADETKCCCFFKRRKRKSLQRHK

Casein kinase I isoform alpha (Homo sapiens), sequence (P48729 2-337 limits assumed): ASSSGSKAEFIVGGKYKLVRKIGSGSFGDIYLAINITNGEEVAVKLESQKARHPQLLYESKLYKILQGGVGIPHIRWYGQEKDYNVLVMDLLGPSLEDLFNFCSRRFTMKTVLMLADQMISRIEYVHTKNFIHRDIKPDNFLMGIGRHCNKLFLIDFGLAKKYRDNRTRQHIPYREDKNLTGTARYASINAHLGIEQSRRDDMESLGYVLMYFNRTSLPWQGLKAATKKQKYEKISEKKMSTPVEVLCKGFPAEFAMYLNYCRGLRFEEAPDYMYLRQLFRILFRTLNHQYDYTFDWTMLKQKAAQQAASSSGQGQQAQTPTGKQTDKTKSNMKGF
Casein kinase I isoform gamma-1 (Homo sapiens), sequence (Q9HCP0 whole entry, looked up, canonical isoform): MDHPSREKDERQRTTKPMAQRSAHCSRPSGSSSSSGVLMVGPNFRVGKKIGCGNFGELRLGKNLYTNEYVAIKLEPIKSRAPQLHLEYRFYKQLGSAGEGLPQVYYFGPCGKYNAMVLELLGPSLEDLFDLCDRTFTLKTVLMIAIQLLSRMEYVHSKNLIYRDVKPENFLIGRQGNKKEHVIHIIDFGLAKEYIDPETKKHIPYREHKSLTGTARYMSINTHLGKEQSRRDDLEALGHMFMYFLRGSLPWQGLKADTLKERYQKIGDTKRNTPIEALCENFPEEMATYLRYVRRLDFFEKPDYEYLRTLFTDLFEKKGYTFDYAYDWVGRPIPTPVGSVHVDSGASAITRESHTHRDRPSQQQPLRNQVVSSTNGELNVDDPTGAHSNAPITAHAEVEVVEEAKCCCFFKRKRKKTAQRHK

SMILES	inhibition [1]	inhibition [2]	inhibition [3]	inhibition [4]	inhibition [5]	inhibition [6]	inhibition [7]	inhibition [8]	inhibition [9]	inhibition [10]
Cc1ccc(O)cc1Nc1ccnc2cc(-c3ccccn3)ccc12	6.68%	3.87%	3.16%	1.09%	-1.1%	3.78%	12.5%	4.65%	11%	2.73%
NC(=O)c1sc(-n2cnc3ccc(C(F)(F)F)cc32)cc1OCc1ccccc1Br	2.04%	3.44%	3.86%	2.62%	2.38%	0.93%	2.88%	3.36%	3.78%	3.03%
N#Cc1c(NC(=O)CN2CCOCC2)sc2c1CCCC2	4.24%	-0.56%	3.34%	1.22%	2.29%	6.79%	6.01%	3.78%	5.69%	3.2%
COc1cc(/C=N/Nc2ncnc3[nH]ncc23)ccc1O	21.1%	4.57%	11.6%	3.14%	1.44%	3.78%	13.7%	3.68%	19%	4.88%
Fc1ccc(-c2nn3ncccc3c2-c2ccnc(Nc3ccc4c(c3)OCCO4)n2)cc1	4.55%	4.06%	2.68%	1.3%	1.02%	39.5%	72.5%	14.8%	58.5%	11.1%
CCCN1CCC(c2ccc(Nc3nc(Nc4cc(F)ccc4C(N)=O)c4cc[nH]c4n3)c(OC)c2)CC1	10.2%	82.4%	94.8%	63.3%	91.1%	31.9%	67.5%	23.7%	72.1%	20.9%
COc1cccc(-c2c[nH]c3c(N/N=C/c4ccncc4)ncnc23)c1	34.6%	1.82%	-0.71%	0.73%	-2.11%	5.65%	7.98%	1.21%	4.05%	0.6%
CCn1c(-c2nonc2N)nc2cnc(Oc3cccc(NC(=O)c4ccc(N(C)C)cc4)c3)cc21	6.31%	10.9%	52.2%	-0.81%	-0.76%	2.09%	7.22%	1.44%	1.65%	1.06%
Fc1ccc(-c2nn3ccccc3c2-c2ccncc2)cc1	0.18%	1.12%	1.44%	-0.56%	0.24%	13.7%	58.4%	1.48%	8.01%	1.65%
CCn1c(-c2nonc2N)nc2c(C#CC(C)(C)O)nc(OC[C@H](N)c3ccccc3)cc21	6.85%	7.96%	44.1%	0.93%	2.24%	2.03%	11.4%	1.99%	5.61%	1.71%
COc1ccc(-c2nn3ncccc3c2-c2ccnc(Nc3ccc4c(c3)OCCO4)n2)cc1	1.43%	-0.54%	-0.16%	1.42%	-0.78%	0%	3.14%	1.16%	3.57%	1.93%
CCOc1ccc2c(-c3ccnc(Nc4cccc(C(F)(F)F)c4)n3)cnn2n1	13.1%	2.69%	3.46%	0.15%	0.22%	0.42%	0.35%	2.16%	3.1%	2.06%
Cc1ccc2c(-c3ccnc(Nc4ccccc4)n3)c(-c3ccc(F)cc3)nn2n1	2.79%	2.68%	0.03%	2.66%	-2.67%	33.6%	70.7%	5.48%	32%	5.54%
Fc1cccc(COc2ccc(Nc3ncnc4sc(-c5ccco5)cc34)cc2Cl)c1	2.89%	2.79%	3.11%	0.52%	2.23%	3.24%	3.14%	4.55%	4.42%	4.05%
CN(C)CCOc1ccc(-c2nc(-c3ccncc3)c(-c3ccc4c(c3)CC/C4=N\O)[nH]2)cc1	3.98%	1.85%	2.25%	3.34%	2.43%	3.41%	7.2%	2.51%	4.6%	2.26%
FC(F)(F)c1cccc(-c2nn3ncccc3c2-c2ccnc(Nc3ccc4c(c3)OCCO4)n2)c1	2.28%	2.75%	1.2%	-0.07%	-1.1%	1.53%	4.39%	2.58%	4.21%	1.92%
CC1=C(C(=O)Nc2cc(Cl)c3[nH]ncc3c2)C(c2ccc(C(F)(F)F)cc2)CC(=O)N1 (stereo not given)	3.48%	3.52%	3.9%	2.37%	1.37%	1.86%	2.49%	2.91%	3.25%	2.31%
CS(=O)(=O)CCNCc1ccc(-c2ccc3ncnc(Nc4ccc(OCc5ccccc5)c(C(F)(F)F)c4)c3c2)o1	1.05%	3.83%	3.88%	0.53%	0.75%	2.27%	0.82%	3.86%	8.13%	3.82%
COc1ccc(-c2cc3c(N)ncnc3o2)cc1	1.62%	-1.68%	1.43%	-1.12%	-0.58%	-2.35%	-1.14%	-1.13%	-0.49%	-0.59%
CCn1c(-c2nonc2N)nc2c(C#CC(C)(C)O)ncc(OC3CCNCC3)c21	45.9%	20.7%	71.4%	0.88%	2.99%	2.3%	8.85%	2.94%	4.65%	2.46%

SMILES	inhibition [1]	inhibition [2]	inhibition [3]	inhibition [4]	inhibition [5]	inhibition [6]	inhibition [7]	inhibition [8]	inhibition [9]	inhibition [10]
O=C(Nc1n[nH]c2cc(-c3ccc(F)cc3)ccc12)C1CC1	5.39%	3.31%	2.06%	2.29%	0.97%	2.37%	7.14%	2.86%	3.21%	2.45%
CCn1cc(-c2ccnc3[nH]ccc23)c(-c2cccc(NC(=O)Nc3ccc(OCc4ccccc4)cc3)c2)n1	-0.26%	1.75%	1.5%	-0.38%	-0.63%	-1.12%	-1.47%	1%	1.59%	0.29%
COc1ccc(-c2oc3ncnc(N)c3c2-c2ccc(NC(=O)Nc3cc(C(F)(F)F)ccc3F)cc2)cc1	3.95%	4.93%	5.3%	3.63%	3.45%	3.27%	3.17%	2.43%	3.7%	2.18%
CCN(CC)S(=O)(=O)c1ccc(OC)c(Nc2ncc(-c3ccccc3)o2)c1	4.22%	0.3%	-0.98%	-0.73%	-0.01%	1.13%	1.02%	0.91%	0.27%	0.3%
O=C(O[C@H]1CN[C@H](C#Cc2cc3ncnc(Nc4ccc(Cc5ccccc5)cc4)c3s2)C1)N1CCOCC1	1.65%	0.42%	0.57%	1.12%	-0.88%	0.51%	1.74%	2.25%	2.28%	2.49%
CN1CCC(n2cnc(-c3ccc(F)cc3)c2-c2ccnc(Nc3ccccc3)n2)CC1	2.8%	3.05%	3.21%	2.5%	2.86%	53.5%	83.6%	7.05%	42%	4.57%
c1cc(-c2cnn3nc(N4CCOCC4)ccc23)nc(NC2CC2)n1	6.36%	2.66%	5.12%	0.16%	-3.76%	5.43%	15.8%	3.42%	8.05%	3.35%
Nc1nc(-c2ccc(F)cc2)c(-c2ccc3ncccc3n2)s1	6.6%	4.27%	6.63%	2.36%	2.23%	3.47%	15.2%	4.29%	10.5%	3.47%
CCNC(=O)O[C@H]1CN[C@H](C#Cc2cc3ncnc(Nc4ccc(OCc5cccc(F)c5)c(Cl)c4)c3s2)C1	3.67%	2.93%	-2.91%	3.47%	-1.23%	1.8%	1.43%	2.15%	2.01%	1.8%
Fc1ccc(-c2cc(-c3c[nH]nc3-c3ccccn3)ccn2)cc1	3.03%	6.33%	9.18%	4.38%	6.99%	3.27%	5.16%	4.51%	7.09%	4.03%
CNC(=O)c1cc(-c2ccc(F)cc2)cc(-c2ccc(S(=O)(=O)N3CCCC3)cc2)c1N	1.13%	2.57%	3.21%	1.51%	1.66%	2.27%	3.11%	2.3%	2.21%	2.4%
COC(=O)c1sc(-n2cnc3cc(OC)c(OC)cc32)cc1OCc1ccccc1C(F)(F)F	28.6%	3.74%	4.56%	2.04%	1.18%	-3.52%	1.68%	4.13%	4.8%	2.8%
COc1ccc(CNC(=O)c2ccc(-c3cc(-c4nnc(C)o4)ccc3C)cc2)cc1	4.66%	3.31%	6.39%	2.67%	6.58%	-0.51%	2.48%	1.07%	-0.25%	1.05%
O=S(=O)(CCNCc1ccc(-c2ccc3ncnc(Nc4ccc(OCc5cccc(F)c5)c(Cl)c4)c3c2)o1)c1ccccc1	5.89%	4.61%	5.43%	2.59%	3.64%	4.43%	6.02%	4.93%	6.77%	4.49%
[O-][S+]1CCN(Cc2ccc(-c3ccc4ncnc(Nc5ccc(OCc6cccc(F)c6)c(Cl)c5)c4c3)o2)CC1	5.41%	5.74%	5.31%	3.26%	3.22%	5.02%	4.04%	4.04%	5.15%	3.65%
NS(=O)(=O)c1ccc(Nc2ncc(-c3ccccc3)o2)cc1	8.12%	1.35%	2.89%	1.54%	1.1%	1.88%	7.88%	2.83%	4.94%	2.8%
CCc1nn2ncccc2c1-c1ccnc(NC2CC2)n1	3.02%	1.98%	3.93%	1.82%	2.06%	4.3%	15.9%	1.08%	2.03%	1.32%
CCn1c(-c2nonc2N)nc2ccccc21	3.36%	2.04%	0.61%	0.97%	-0.93%	2.92%	3.37%	1.61%	3.25%	0.92%
COc1ccc(-c2cc(-c3c[nH]nc3-c3ccccn3)ccn2)cc1	6.38%	3.33%	5.54%	2.38%	3.88%	3.31%	11.5%	4.71%	5.78%	3.51%
